Test [1] is described as follows: compounds binding Alexa647 anti-His antibody – biochemical, small-molecule microarray, 635 nm fluorescence, artefact control for SMM control protein annotation, primary screen (AID 1128).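 Also: score merges feature fluorescence with signal-to-noise for each printed compound spot.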 Particulars: higher = more signal.
The subject of test [2] is Human papillomavirus type 1a E7 protein (residues 1-88). The test can be described thus: HPV1a E7 small-molecule binders, primary screen, biochemical, small-molecule microarray, residues 1-88, 635 nm (AID 1129). Particulars: small-molecule microarray binding, fluorescence 635 nm; higher = more signal.
Test [3] has as its target Focal adhesion kinase 1 (Homo sapiens) (UniProt Q05397). Description: PTK2 protein binding on printed compound slides – biochemical, small-molecule microarray, 635/667 nm fluorescence, BSA, DTT, primary screen (AID 1130).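 Also: composite of spot emission at 667 nm and signal to noise over triplicate slides.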 As to conditions: 635 nm fluorescence, higher = more signal.
Test [4] concerns Fibrinogen (Alexa647-labelled). The test can be described thus: Alexa647-fibrinogen binding to printed small molecules – biochemical, small-molecule microarray, 635/667 nm fluorescence, artefact control for SMM control-protein annotation, profiling panel (AID 1131).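 Also: z-score merges 667 nm fluorescence with per-spot signal-to-noise over triplicate slides.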 Particulars: fibrinogen-A647 binding fluorescence, higher = more signal.
Test [5] concerns the target Follistatin (Homo sapiens) (UniProt P19883). Description: FST protein binding to printed compounds – biochemical, small-molecule microarray, 635/667 nm fluorescence, primary screen (AID 1132). As to conditions: 635 nm fluorescence, higher = more signal.
Test [6] addresses Fibroblast growth factor 2 (Homo sapiens) (UniProt P09038). Description: basic fibroblast growth factor binding to printed compounds – biochemical, small-molecule microarray, 635/667 nm fluorescence, primary screen (AID 1133). Particulars: FGF2, fluorescence 635/667, higher = more signal.
Test [7] is described as follows: JC-1 mitochondrial potential readout, lung cancer cells – cell-based, A549, JC-1 fluorescence, basal, 24 h, 100 nL, profiling panel (AID 1138).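 Also: A549 lung adenocarcinoma cells under basal conditions with no added stimulus; test concentration not given here.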 As to conditions: higher = more signal.
For the next test, the system named is Lefty1. Description: Lefty1 protein binding to printed compounds – biochemical, small-molecule microarray, 635/667 nm fluorescence, primary screen (AID 1139). As to conditions: fluorescence 635/667, higher = more signal.
In test [8] the test system is wheat germ agglutinin (Triticum aestivum), Alexa647-labelled. The test can be described thus: Alexa647-WGA lectin binding to printed small molecules – biochemical, small-molecule microarray, 635/667 nm fluorescence, artefact control for SMM control-protein annotation, profiling panel (AID 1140).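 Also: score merges 667 nm feature emission with signal to noise over triplicate slides.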 Particulars: WGA-A647 binding, 635 nm fluorescence, higher = more signal.

The target in test [9] is Luciferin 4-monooxygenase (Photinus pyralis) (UniProt P08659). Description: inhibition of purified Photinus pyralis luciferase – biochemical, luminescence, purified enzyme, 2006 set, primary screen (AID 1141).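 Also: cell-free assay with purified firefly luciferase at 100 ng per well in PBS; test concentration not given here.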 As to conditions: purified firefly luciferase, SteadyGlo luminescence, 30 min; higher = more signal, called active from +8 up or from −8 down.
For test [10], the system named is Wnt5a (protein binding on small-molecule microarray). Description: small molecules binding Wnt5a protein – biophysical, small-molecule microarray, 635/667 nm fluorescence, primary screen (AID 1142).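 Also: fluorescence read at 667 nm with signal to noise per printed feature.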 As to conditions: 635 nm fluorescence, higher = more signal.
Test [11] in a line: ATP-based viability of Huh7 replicon cells – cell-based, CellTiter-Glo luminescence, basal, 48 h, cytotoxicity control for HCV replication inhibitor project, primary screen (AID 1143).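 Also: Huh7 hepatoma cells carrying a hepatitis C replication reporter with no stimulus; test concentration not given here.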 Particulars: higher = more signal, called active from +8 up or from −8 down.
The nature of test [12]: Pseudomonas biofilm growth suppression – PAO1 strain, BacTiter-Glo luminescence, LB-PBS, primary screen (AID 1144). Particulars: P. aeruginosa PAO1 biofilm, 12 h, higher = more signal.
Test [13] can be described thus: basal CRE-LacZ reporter activity in PC12 – cell-based, unstimulated, primary screen (AID 1145). As to conditions: no forskolin, luminescence, 4.5 h, higher = more signal, called active from +8 up or from −8 down.
The nature of test [14]: forskolin-driven CRE-LacZ activity in PC12 – cell-based, CRE-LacZ reporter, forskolin-stimulated, primary screen (AID 1146).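 Also: PC12 cells with 6xCRE LacZ reporter stimulated by forskolin 10 µM; beta-galactosidase reporter signal reflecting CREB driven transcription.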 As to conditions: luminescence, 4.5 h, higher = more signal, called active from +8 up or from −8 down.
Test [15] deals with Streptavidin (Streptomyces avidinii) (UniProt P22629). Description: compounds binding control protein streptavidin – biophysical, small-molecule microarray, 635/667 nm fluorescence, artefact control for SMM compound annotation, primary screen (AID 1147).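 Also: signal reflects streptavidin binding to arrayed compounds as a control protein.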 As to conditions: higher = more signal.
Test [16] can be described thus: probe aInhba binding on compound microarray – biochemical, small-molecule microarray, 635/667 nm fluorescence, primary screen (AID 1148).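 Also: score merges 667nm spot fluorescence with signal-to-noise for antibody binding to printed compounds.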 Particulars: higher = more signal.
The target in test [17] is Torsin-1A (Homo sapiens) (UniProt O14656). The test can be described thus: TOR1A wild-type binding on microarray – cell lysate, small-molecule microarray, lysate, 635/667 nm, primary screen (AID 1149). Particulars: COS7 hTOR1A-WT lysate, 635 nm fluorescence, higher = more signal.
For test [18] the target is unchanged. The test can be described thus: torsin A mutant lysate binding on microarrays – cell lysate, small-molecule microarray, COS7 lysate, 635/667 nm fluorescence, primary screen (AID 1150).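 Also: score pools 667 nm emission and signal to noise measuring lysate protein binding.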 Particulars: COS7 hTOR1A mutant lysate, 635 nm fluorescence, higher = more signal.
Test [19] has as its system Sonic hedgehog protein (Shh). The test can be described thus: Sonic hedgehog microarray binding compounds – biochemical, small-molecule microarray, 635/667 nm fluorescence, primary screen (AID 1151).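 Also: Shh protein binding to compounds spotted on small-molecule microarray slides; score combines spot fluorescence intensity with signal-to-noise across triplicate slides.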 Particulars: 635 nm fluorescence, higher = more signal.

The structures appear in SMILES notation. Activity calls are given as the source filed them. Unless noted, no rule for the calls is given here.

Follistatin (Homo sapiens), sequence (P19883 whole entry, looked up): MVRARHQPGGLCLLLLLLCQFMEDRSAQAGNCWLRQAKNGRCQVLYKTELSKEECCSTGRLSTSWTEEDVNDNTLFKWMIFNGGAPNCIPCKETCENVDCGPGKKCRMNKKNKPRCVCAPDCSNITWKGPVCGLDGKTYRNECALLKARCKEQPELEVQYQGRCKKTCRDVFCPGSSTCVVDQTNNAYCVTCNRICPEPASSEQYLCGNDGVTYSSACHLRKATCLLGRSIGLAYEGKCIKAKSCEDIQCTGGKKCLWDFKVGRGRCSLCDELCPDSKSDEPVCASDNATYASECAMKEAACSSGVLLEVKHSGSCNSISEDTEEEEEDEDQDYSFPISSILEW
Fibroblast growth factor 2 (Homo sapiens), sequence (P09038 whole entry, looked up): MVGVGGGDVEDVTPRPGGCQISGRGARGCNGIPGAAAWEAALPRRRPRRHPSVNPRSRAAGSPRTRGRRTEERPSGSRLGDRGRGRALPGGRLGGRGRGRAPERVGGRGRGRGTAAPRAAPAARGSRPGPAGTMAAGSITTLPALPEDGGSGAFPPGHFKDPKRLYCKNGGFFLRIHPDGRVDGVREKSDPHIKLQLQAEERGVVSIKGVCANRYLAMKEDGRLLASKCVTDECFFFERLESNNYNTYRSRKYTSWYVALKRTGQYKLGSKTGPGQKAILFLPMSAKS
Streptavidin (Streptomyces avidinii), sequence (P22629 whole entry, looked up): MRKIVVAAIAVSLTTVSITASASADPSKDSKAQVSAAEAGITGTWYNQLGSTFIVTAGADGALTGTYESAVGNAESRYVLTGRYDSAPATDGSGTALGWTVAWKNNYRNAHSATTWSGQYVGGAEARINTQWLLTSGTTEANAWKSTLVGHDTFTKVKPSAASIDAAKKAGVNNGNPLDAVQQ
Focal adhesion kinase 1 (Homo sapiens), sequence (Q05397 whole entry, looked up): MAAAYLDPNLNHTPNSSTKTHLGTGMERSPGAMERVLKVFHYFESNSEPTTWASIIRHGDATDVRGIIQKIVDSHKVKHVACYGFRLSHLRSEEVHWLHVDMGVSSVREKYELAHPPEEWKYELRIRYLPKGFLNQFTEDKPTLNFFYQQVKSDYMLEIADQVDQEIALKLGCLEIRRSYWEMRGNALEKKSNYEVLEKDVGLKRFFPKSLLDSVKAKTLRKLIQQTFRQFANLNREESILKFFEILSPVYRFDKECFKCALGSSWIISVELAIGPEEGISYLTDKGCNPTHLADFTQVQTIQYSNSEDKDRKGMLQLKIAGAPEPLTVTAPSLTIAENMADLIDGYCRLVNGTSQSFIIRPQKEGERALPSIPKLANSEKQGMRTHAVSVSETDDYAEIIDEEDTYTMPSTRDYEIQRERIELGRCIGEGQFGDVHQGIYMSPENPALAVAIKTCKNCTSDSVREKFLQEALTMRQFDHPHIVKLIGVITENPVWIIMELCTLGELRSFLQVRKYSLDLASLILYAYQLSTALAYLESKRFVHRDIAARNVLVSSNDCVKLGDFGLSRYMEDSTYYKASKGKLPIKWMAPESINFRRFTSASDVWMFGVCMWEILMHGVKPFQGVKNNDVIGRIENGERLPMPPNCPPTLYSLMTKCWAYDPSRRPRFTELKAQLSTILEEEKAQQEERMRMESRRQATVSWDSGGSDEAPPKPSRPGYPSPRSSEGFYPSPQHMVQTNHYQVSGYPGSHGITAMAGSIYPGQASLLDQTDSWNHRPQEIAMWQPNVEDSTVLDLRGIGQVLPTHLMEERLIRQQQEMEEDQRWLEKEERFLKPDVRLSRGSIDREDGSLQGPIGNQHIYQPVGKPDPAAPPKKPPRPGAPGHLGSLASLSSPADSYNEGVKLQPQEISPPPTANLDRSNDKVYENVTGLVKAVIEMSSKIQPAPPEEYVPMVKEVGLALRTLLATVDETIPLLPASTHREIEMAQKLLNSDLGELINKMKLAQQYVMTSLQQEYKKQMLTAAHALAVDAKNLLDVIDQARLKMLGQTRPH
Torsin-1A (Homo sapiens), sequence (O14656 whole entry, looked up): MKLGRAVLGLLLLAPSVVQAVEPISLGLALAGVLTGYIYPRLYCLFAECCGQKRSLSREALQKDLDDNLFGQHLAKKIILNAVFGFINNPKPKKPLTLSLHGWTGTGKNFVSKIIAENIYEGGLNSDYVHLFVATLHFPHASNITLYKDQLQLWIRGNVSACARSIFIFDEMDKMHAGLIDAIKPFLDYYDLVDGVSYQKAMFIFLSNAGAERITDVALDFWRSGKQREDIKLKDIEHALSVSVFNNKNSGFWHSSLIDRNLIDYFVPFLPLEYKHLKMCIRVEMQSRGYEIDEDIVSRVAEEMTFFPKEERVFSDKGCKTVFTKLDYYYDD
Luciferin 4-monooxygenase (Photinus pyralis), sequence (P08659 whole entry, looked up): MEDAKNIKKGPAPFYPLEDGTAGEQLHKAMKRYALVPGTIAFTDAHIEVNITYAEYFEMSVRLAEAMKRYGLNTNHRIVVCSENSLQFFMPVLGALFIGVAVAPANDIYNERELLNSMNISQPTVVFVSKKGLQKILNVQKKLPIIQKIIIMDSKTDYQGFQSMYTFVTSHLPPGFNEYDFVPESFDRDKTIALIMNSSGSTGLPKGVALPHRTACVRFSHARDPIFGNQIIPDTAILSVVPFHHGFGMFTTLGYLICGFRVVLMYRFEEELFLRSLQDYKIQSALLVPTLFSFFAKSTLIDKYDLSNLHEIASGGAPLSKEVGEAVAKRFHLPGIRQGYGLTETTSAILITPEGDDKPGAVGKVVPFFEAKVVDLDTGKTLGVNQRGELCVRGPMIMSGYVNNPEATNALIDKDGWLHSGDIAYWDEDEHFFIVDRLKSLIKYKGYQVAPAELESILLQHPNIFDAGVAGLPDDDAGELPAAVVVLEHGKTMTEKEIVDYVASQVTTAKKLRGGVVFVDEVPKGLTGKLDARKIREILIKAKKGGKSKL

For the molecule `CC(CO)N1C(=O)[C@@H]2C3C(=O)OCCC/C=C\[C@H]3OC23C=CCN(C(C)(C)C)C(=O)[C@@H]13` (stereo not given in full), the composite z-score was -0.286 in test [1]; -0.615 in test [2]; -0.05 in [3]; -0.47 in test [4]; 0.122 in test [5]; -0.0209 in test [6]. Further, the composite z-score with Lefty1 is 0.476; in [8], -0.452; in test [10], -0.221; in test [15], -0.221; in test [16] it was -0.128; with Torsin-1A (Homo sapiens) [17], 1.17. Moreover, the composite z-score in the test with Torsin-1A (Homo sapiens) [18] came out at 2.21; in test [19], 0.777. Besides, the z-score is -0.0344 in [7]; -0.562 (inactive) in test [9]; 0.559 (inactive) in [11]; -0.818 (inactive) in test [12]; -0.488 (inactive) in [13]; 0.636 (inactive) in test [14].
Turning to `C=CCOC(=O)[C@@H]1[C@H]2C(=O)O[C@H](c3ccccc3)[C@H](c3ccccc3)N2[C@H](c2ccc(OCCOC(=O)[C@@H]3C[C@@H]4C(=O)NCC(=O)N4[C@@H]3c3ccc(O)cc3)cc2)[C@@]12C(=O)Nc1ccc(I)cc12`, the composite z-score in test [1] turned out to be 1.88; in test [2] it was 1.21; in test [3] it was 0.823; in test [4], 0.342; in test [5], 1.36; in test [6] it was 1.27. Further, the composite z-score in the test with Lefty1 was 0.734; in test [8] it was 0.86; in [10], 0.828; in [15], -0.259; in test [16], 0.029; with Torsin-1A (Homo sapiens) [17], 0.877. The values for the composite z-score (in the test with Torsin-1A (Homo sapiens) [18]; in test [19]) were 0.706 and 1.53, respectively. In addition, the z-score was -1.73 in test [7]; 0.401 (inactive) in [9]; 0.489 (inactive) in test [11]; -0.725 (inactive) in [12]; -0.13 (inactive) in [13]; -0.974 (inactive) in test [14].
In the case of `CC(C)NC(=O)[C@@]1(c2ccc([N+](=O)[O-])cc2)CC(=O)N(C2CCCCC2)[C@@H]1c1ccc(CO)cc1I`, the composite z-score in [1] is -0.0568; in test [2] it was 1.15; in test [3], 0.52; in test [4], -0.517; in test [5], -0.315; in test [6] it was -0.331. Further, the composite z-score in the test with Lefty1 is -0.491; in test [8], -0.0784; in [10] it was -0.0239; in test [15], -0.154; in test [16] it was 0.0497; with Torsin-1A (Homo sapiens) [17], 0.0498. Further, the composite z-score with Torsin-1A (Homo sapiens) [18] was 0.242; in [19], -0.241. For the same molecule, the z-score in test [7] was 2.97; in [9] it was -1.11 (inactive); in [11] it was -4.27 (inactive); in test [12] it was 1.11 (inactive); in test [13], 1.04 (inactive); in test [14] it was -0.727 (inactive).
Regarding `C[N+](C)(C)CCCCCCNC(=O)[C@@H]1C[C@@H]2C(=O)N[C@@H](Cc3ccccc3)C(=O)N2[C@@H]1c1cccc(OCCO)c1`, the composite z-score in [1] was 2.18; in test [2], 0.432; in test [3], 0.214; in [4], 0.608; in test [5], 1.34; in test [6] it was 1.45. The composite z-score in the test with Lefty1 is 1; in test [8], 0.659; in test [10] it was 0.122; in test [15], 0.0123; in test [16], -0.0918; with Torsin-1A (Homo sapiens) [17] it was 0.787. For the same molecule, the composite z-score with Torsin-1A (Homo sapiens) [18] amounted to 1.51; in test [19] it was 1.92. Moreover, the z-score in test [7] was 0.435; in [9], -0.205 (inactive); in [11] it was -0.428 (inactive); in test [12], -0.573 (inactive); in [13], -1.22 (inactive); in test [14], -1.04 (inactive).
In the case of `Cc1ccc(S[C@]2(C(=O)O)CC(=O)N(C(C)C)[C@@H]2c2ccc(CO)cc2I)cc1`, the composite z-score came out at 3.36 in [1]; 0.476 in test [2]; 0.929 in test [3]; 0.432 in test [4]; 1.12 in test [5]; 0.253 in [6]. The composite z-score in the test on Lefty1 was -0.176; in test [8] it was 0.939; in [10] it was -0.0822; in test [15], 0.513; in [16] it was 0.516; with Torsin-1A (Homo sapiens) [17], 0.523. The results for the composite z-score (in the test with Torsin-1A (Homo sapiens) [18]; in [19]) were 0.202 and -0.189, respectively. For the same molecule, the z-score in [7] was 1.33; in [9], -2.26 (inactive); in [11] it was -2.86 (inactive); in test [12], -0.29 (inactive); in test [13], 0.324 (inactive); in test [14], 0.289 (inactive).

The record behind these values is PubChem BioAssay.
